Results filed as inconclusive are left out. The source made the active and inactive calls. Unless noted, the call rests on the fitted dose curve; in most records, active means well fitted curve in the direction sought with a large enough effect; inconclusive means small, poorly fitted or top-dose-only effect, or another doubt; inactive means no such curve, though single readings can be large; an effect the other way counts as inactive or inconclusive.
How the values were obtained:
[1] = NCATS anti-infectives library activity on HEK293 viability as a counter-qHTS vs the C. elegans viability qHTS (AID 1745854); further: on the % scale 0 is the no-effect control and ±100 the full control effect
Method in brief: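 CellTiter-Glo luminescence, read on a CCD imager, scored viability of HEK293 cells after 24 hr compound exposure at 37C. Library tested in several concentrations, 1:5 steps, up to 41.7 uM; digitonin served as control.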

[2] = molecular target: Glutathione peroxidase 1 (Homo sapiens) (UniProt P07203); test: Primary qHTS Assay for Inhibitors of Recombinant Selenoprotein Glutathione Peroxidase 1 (GPX1) (AID 1845191); further: nearly all actives have a fitted effect of over 65% in size
Method in brief: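 GR-coupled readout: NADPH consumption tracked by fluorescence, ex 340/em 450 nm, at t=0 and after 15 min at RT. Final mix 10 nM GPX1, 1 mM GSH, 0.5 mM CHP, 0.5 mM NADPH, 100 nM GR, 0.01% BSA, following 30 min enzyme–compound preincubation.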

[3] = molecular target: Phospholipid hydroperoxide glutathione peroxidase GPX4 (Homo sapiens) (UniProt P36969); test: Primary qHTS Assay for Inhibitors of Recombinant Selenoprotein Glutathione Peroxidase 4 (GPX4) (AID 1845192); further: nearly all actives have a fitted effect of over 65% in size; further: potency means the concentration at half of the fitted maximal effect; on activity change, negative = inhibition: on the % scale 0 is the no-effect control and ±100 the full control effect
Method in brief: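 Steps: GPX4 plus compound, 30 min RT; add GR/GSH/NADPH master mix; start with cumene hydroperoxide; read 340/450 nm fluorescence at 0 and 15 min. Finals were 200 nM GPX4, 1 mM GSH, 0.5 mM CHP, 0.5 mM NADPH, 100 nM GR.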

[4] = Quantitative High-Throughput drug screen in 47 multiple myeloma cell lines against the NCATS MIPE library collection: FR4_PLB cell viability assay (AID 1918924; further: nearly all actives have a fitted effect of over 35% in size; further: potency means the concentration at half of the fitted maximal effect)
Method in brief: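 Steps: seed 500 cells per well; pin-transfer MIPE 4.0 library; incubate 48 h at 37C, 5% CO2, humidified; add CellTiter-Glo, 5 min room temperature; read luminescence.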

[5] = Quantitative High-Throughput drug screen in 47 multiple myeloma cell lines against the NCATS MIPE library collection: EJM_DSMZ cell viability assay (AID 1918926; further: nearly all actives have a fitted effect of over 30% in size; further: potency means the concentration at half of the fitted maximal effect)
Method in brief: (§1)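 Inhibition of cell viability is measured here. Each line was plated at 500 cells per well, treated with MIPE 4.0 drugs, kept 48 hours at 37C, then assayed for ATP content by CellTiter-Glo luminescence.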

[6] = Quantitative High-Throughput drug screen in 47 multiple myeloma cell lines against the NCATS MIPE library collection: Delta47_JCRB cell viability assay (AID 1918925; further: nearly all actives have a fitted effect of over 45% in size; further: potency means the concentration at half of the fitted maximal effect)
Method in brief: as §1

[7] = NCATS anti-infectives library activity on the primary C. elegans qHTS viability assay (AID 1745855; calls by dose curve)
Method in brief: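 Titration-based screen in worms: eggs hatched overnight in M9, L1 larvae fed TOP10 capsules in S medium with compound, incubated 21 °C for 7 days; fluorescent objects gated by size and intensity at days 0, 3 and 7.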

[8] = molecular target: Luciferin 4-monooxygenase (Photinus pyralis) (UniProt P08659); test: Primary firefly luciferase (FLuc) qHTS assay for identification of artifact compounds. (AID 1845220); further: nearly all actives have a fitted effect of over 60% in size;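 on activity change, negative = inhibition: plate controls were DMSO vehicle for no effect and no enzyme for full effect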
Method in brief: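 D-luciferin and ATP (10 uM each, final) in Tris acetate buffer pH 7.6 were incubated with compounds for 15 min at room temperature. The reaction was started with 10 nM Photinus pyralis luciferase and luminescence read after 5 min. Percent inhibition was fitted to a 4-parameter Hill equation.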

[9] = Primary fluorescence-based thiol-reactive (MSTI) qHTS assay for identification of artifact compounds. (AID 1845221);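 further: thiol-reactive compounds lower the probe fluorescence signal; nearly all actives have a fitted effect of over 65% in size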
Method in brief: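 Thiol-reactive compounds detected by quenching of 4 uM MSTI fluorescence (525/598 nm) after 1 h room-temperature dark incubation in PBS pH 7.4, 2% DMSO. qHTS titration; percent inhibition Hill-fitted against Acetyl-MSTI/MSTI controls.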

[10] = test system: Nanoluciferase (engineered Oplophorus gracilirostris luciferase); test: Primary Nanoluciferase (NLuc) qHTS assay for identification of artifact compounds. (AID 1845222);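 further: 0% = DMSO and -100% = no enzyme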
Method in brief: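 Diluted conditioned medium from NLuc-expressing S16 cells treated with compounds for 15 min at room temperature, then Nano-Glo substrate added; luminescence read after 5 min. Percent inhibition versus no-enzyme and DMSO controls fitted to 4-parameter Hill equation.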

[11] = molecular target: Guanidinoacetate N-methyltransferase (Homo sapiens) (UniProt Q14353); test: Confirmatory Screen for Target Class Profiling of Small Molecule Inhibitors of Methyltransferases (AID 1745852; calls by dose curve; on activity change, negative = inhibition: on the % scale 0 is the no-effect control and ±100 the full control effect); details: MTase-Glo luminescence, SAH detection, recombinant enzyme; activity change, negative = inhibition: at 57.3 µM (top of the series) unless noted
[12] = molecular target: Nicotinamide N-methyltransferase (Homo sapiens) (UniProt P40261); test: as above; details: MTase-Glo luminescence, SAH detection, recombinant enzyme; measured here: NNMT max response; stronger effect = lower value
[13] = molecular target: Phenylethanolamine N-methyltransferase (Homo sapiens) (UniProt P11086); test: as above; details: MTase-Glo luminescence, SAH detection, recombinant enzyme; measured here: PNMT max response; stronger effect = lower value
[14] = Primary redox qHTS assay for identification of artifact compounds. (AID 1845223);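 further: 0% = DMSO and 100% = reference compound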
Method in brief: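 Redox-cycling detection via DTT (250 uM final) oxidation coupled to Amplex Red (25 uM)/HRP (250 mU/mL) in HBSS. 15 min preincubation plus 30 min after DTT, room temperature. Ex/Em 525/598 nm; 4-parameter Hill fit against DMSO and 10 uM DA3003.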

[15] = molecular target: Metallo-beta-lactamase type 2 (Klebsiella pneumoniae) (UniProt C7C422); test: qHTS to identify inhibitors of the New Delhi Metallo-beta-lactamase (NDM): assay validation screen against the NCATS LOPAC Collection (AID 1794843);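 further: nitrocefin turnover by NDM-1 measured as 485 nm absorbance at plateau; on the % scale 0 is the no-effect control and ±100 the full control effect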
Method in brief: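 Enzyme 2 nM final, 50 mM HEPES pH 7.0, 1 uM ZnSO4, 0.01% Tween20; cpds in DMSO, preincub w/ enzyme; + nitrocefin (50 uM stock); A485 at plateau; no-enzyme column as blank.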

Sequence of Glutathione peroxidase 1 (Homo sapiens) (P07203 whole entry, looked up): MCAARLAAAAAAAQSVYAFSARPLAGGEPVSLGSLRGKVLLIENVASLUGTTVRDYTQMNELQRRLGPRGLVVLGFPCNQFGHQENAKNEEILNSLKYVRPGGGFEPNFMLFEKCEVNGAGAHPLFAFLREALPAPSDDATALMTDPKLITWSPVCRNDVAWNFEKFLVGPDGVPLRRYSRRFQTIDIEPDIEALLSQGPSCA
Sequence of Phospholipid hydroperoxide glutathione peroxidase GPX4 (Homo sapiens) (P36969 whole entry, looked up): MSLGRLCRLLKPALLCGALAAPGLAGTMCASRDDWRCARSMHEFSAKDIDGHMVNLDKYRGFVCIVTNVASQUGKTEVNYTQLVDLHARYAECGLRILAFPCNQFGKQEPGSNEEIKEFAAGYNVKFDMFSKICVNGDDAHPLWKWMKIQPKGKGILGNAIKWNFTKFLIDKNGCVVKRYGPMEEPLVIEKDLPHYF
Sequence of Nicotinamide N-methyltransferase (Homo sapiens) (P40261 whole entry, looked up): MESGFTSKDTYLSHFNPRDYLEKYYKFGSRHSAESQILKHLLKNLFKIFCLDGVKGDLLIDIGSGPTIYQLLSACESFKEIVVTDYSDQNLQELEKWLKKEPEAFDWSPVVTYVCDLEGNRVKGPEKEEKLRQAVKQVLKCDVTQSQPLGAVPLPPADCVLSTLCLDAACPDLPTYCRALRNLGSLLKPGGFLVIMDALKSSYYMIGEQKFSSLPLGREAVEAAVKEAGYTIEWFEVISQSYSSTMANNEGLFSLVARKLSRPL
Sequence of Phenylethanolamine N-methyltransferase (Homo sapiens) (P11086 whole entry, looked up): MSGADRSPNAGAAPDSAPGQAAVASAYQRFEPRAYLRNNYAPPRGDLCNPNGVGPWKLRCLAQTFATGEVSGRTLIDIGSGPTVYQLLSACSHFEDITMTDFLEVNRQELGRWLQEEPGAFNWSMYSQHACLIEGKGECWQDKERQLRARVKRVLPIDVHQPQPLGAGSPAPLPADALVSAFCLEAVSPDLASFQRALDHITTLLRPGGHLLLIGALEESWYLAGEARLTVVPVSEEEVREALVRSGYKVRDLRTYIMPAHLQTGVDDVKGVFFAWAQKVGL
Sequence of Metallo-beta-lactamase type 2 (Klebsiella pneumoniae) (C7C422 whole entry, looked up): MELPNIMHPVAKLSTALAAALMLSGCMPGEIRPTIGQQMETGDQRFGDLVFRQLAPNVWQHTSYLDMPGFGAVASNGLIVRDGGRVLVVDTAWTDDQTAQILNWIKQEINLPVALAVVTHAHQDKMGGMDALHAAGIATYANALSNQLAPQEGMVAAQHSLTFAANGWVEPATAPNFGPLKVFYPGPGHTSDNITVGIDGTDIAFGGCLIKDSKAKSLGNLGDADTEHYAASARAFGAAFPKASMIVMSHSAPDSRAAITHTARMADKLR

CC#CCn1c(N2CCC[C@@H](N)C2)nc2c1c(=O)n(Cc1nc(C)c3ccccc3n1)c(=O)n2C
inactive: outcome [1] | Potency [2] | Potency [3] | Potency [4] | Potency [5]

C=CCc1ccc(O)c(-c2ccc(O)c(CC=C)c2)c1
inactive: outcome [1]
active: Potency [6] 18.7 µM | Potency [5] 23.5 µM

CC1CCC(C(=O)N(c2cc(C#CC(C)(C)C)sc2C(=O)O)C2CCC(O)CC2)CC1 (stereo unspecified)
active: Potency [3] 9.04 µM | Potency [6] 23.5 µM
inactive: outcome [1] | Potency [7] | Potency [2] | Potency [8] | Potency [9] | Potency [10]

CC(=O)N(C)C1(c2ccccc2)CCN(CCC[C@]2(c3ccc(Cl)c(Cl)c3)CCCN(C(=O)c3ccccc3)C2)CC1
inactive: Potency [2] | Potency [3] | Potency [8] | Potency [9] | Potency [10] | outcome [14]
0%: activity change, negative = inhibition [11]
-62.2%: activity [12]
-6.52%: activity [13]
active: Potency [6] 10.5 µM | Potency [5] 20.9 µM

C[C@H](NC(=O)C(=O)Nc1ccccc1C(C)(C)C)C(=O)N[C@@H](CC(=O)O)C(=O)COc1c(F)c(F)cc(F)c1F
inactive: activity change, negative = cytotoxicity [1] -18.7% [at 8.35 µM] | Potency [2] | Potency [3] | Potency [6] | Potency [5]

Cc1cccc(C)c1OCC(C)N (stereo unspecified)
inactive: Potency [15] | Potency [2] | Potency [3]

O=C(Nc1c(Cl)cncc1Cl)c1ccc(OC(F)F)c(OCC2CC2)c1
active: Potency [6] 26.4 µM
inactive: outcome [1] | Potency [2] | Potency [3] | Potency [4] | Potency [5]

CC[C@]1(O)C[C@@H]2CN(CCc3c([nH]c4ccccc34)[C@@](C(=O)OC)(c3cc4c(cc3OC)N(C)[C@H]3[C@@](O)(C(=O)OC)[C@H](OC(C)=O)[C@]5(CC)C=CCN6CC[C@]43[C@@H]65)C2)C1
4.57%: activity [13]
10.8%: activity change, negative = inhibition [11]
-2.58%: activity [12]
inactive: Potency [2] | Potency [3] | Potency [8] | Potency [10]

CCCCCN(C)CCC(O)(P(=O)(O)O)P(=O)(O)O
inactive: activity change, negative = cytotoxicity [1] -3.04% [at 3.71 µM] | Potency [5]

COc1cc2ncnc(-n3nc(-c4ccccn4)nc3N)c2cc1OC
active: Potency [4] 11.8 µM | Potency [6] 1.48 µM | Potency [5] 14.8 µM
inactive: Potency [2] | Potency [3] | Potency [8] | Potency [9] | Potency [10] | outcome [14]

CS(=O)c1ccc(-c2nc(-c3ccc(F)cc3)c(-c3ccncc3)[nH]2)cc1 (stereo unspecified)
active: Potency [3] 25.5 µM | Potency [6] 13.6 µM | Potency [5] 10.8 µM
inactive: Potency [2] | Potency [8] | Potency [9] | Potency [10] | outcome [14]

O=C(Nc1cccc(Br)c1)c1cccc(S(=O)(=O)N2CCCCCC2)c1
inactive: Potency [2] | Potency [3] | Potency [8] | Potency [9] | Potency [10] | outcome [14]
active: Potency [6] 18.7 µM

CS(=O)(=O)N(Cc1ccco1)CC(O)Cn1c2ccccc2c2ccccc21 (stereo unspecified)
inactive: Potency [2] | Potency [3] | Potency [8] | Potency [9] | Potency [10] | outcome [14] | Potency [4]
